Source: PubChem BioAssay (National Center for Advancing Translational Sciences (NCATS))
A selection: hits, their analogues and other compounds. The true share with any hit is near 1.4%.
EPAC2 antagonist: blocks human EPAC2 exchange factor. Q8WZA2. EPAC2 GEF exchange of Rap1B-BODIPY-GDP, fluorescence. Potency, µM (highest dose often 114 µM), actives largely listed as inhibitors. hit rate 0.18% among 360,000. AID 720708; also: nearly all actives have a fitted effect of over 45% in size
Target sequence (Q8WZA2 whole entry, looked up): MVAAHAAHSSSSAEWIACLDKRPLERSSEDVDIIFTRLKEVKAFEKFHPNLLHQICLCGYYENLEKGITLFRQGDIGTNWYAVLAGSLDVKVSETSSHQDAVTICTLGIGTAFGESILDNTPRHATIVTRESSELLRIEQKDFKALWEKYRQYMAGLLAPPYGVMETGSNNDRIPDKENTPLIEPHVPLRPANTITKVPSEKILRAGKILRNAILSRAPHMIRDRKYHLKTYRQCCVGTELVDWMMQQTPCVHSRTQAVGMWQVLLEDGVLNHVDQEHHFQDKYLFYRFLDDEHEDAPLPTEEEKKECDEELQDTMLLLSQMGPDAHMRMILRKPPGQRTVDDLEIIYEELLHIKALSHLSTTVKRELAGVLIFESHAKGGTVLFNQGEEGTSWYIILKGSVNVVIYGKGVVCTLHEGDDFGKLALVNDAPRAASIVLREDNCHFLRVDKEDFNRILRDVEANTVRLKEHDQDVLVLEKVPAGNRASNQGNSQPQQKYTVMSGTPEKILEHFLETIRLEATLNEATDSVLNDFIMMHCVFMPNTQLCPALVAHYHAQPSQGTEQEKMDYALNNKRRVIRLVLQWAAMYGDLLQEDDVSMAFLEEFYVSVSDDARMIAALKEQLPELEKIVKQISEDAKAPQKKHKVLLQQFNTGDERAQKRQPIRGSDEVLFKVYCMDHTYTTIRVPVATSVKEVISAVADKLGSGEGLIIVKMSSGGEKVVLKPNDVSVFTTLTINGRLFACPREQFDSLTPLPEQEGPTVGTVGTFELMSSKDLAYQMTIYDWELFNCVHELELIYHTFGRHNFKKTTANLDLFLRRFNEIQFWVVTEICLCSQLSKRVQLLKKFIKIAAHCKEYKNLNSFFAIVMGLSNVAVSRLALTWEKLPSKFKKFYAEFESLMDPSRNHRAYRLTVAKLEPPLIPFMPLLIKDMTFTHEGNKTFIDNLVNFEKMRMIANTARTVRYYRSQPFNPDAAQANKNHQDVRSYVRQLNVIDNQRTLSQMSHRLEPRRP
EPAC2 ag: EPAC2 (human) agonism. AID 720711. hit rate 0.079% among 360,000. Potency, µM (series often up to 154 µM), hits mostly activators. EPAC2 activation, biochemical qHTS; response scale: 100% = 6.5 mM cAMP response; also: nearly all actives have a fitted effect of over 50% in size
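Setup: EPAC2 100 nM, labeled Rap1B complex 250 nM, free GDP 50 uM. Compound titrations pinned in, brief spin, 5 min room temperature incubation. Kinetic fluorescence read over 30 min, normalized to 6.5 mM cAMP.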
hERG WT inh: blocks the wildtype human KCNH2 potassium channel; hit rate 0.37% among 340,000; activity change, % at 1.84 µM; U2OS, BacMam KCNH2, thallium flux FluxOr; active compounds read low; AID 720551;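 active = maximum activity change below -70%; inconclusive = maximum activity change between -70% and -50%; inactive = maximum activity change above -50%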
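U2OS cells transduced with wild-type KCNH2 virus are loaded with FluxOr dye for 45 min, and thallium flux is measured in kinetic reads before and after stimulation buffer. Rate constants are normalized to DMSO controls.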
EPAC1 ag: EPAC1 (human) agonism | O95398 | EPAC1 agonist qHTS, biochemical assay; response scale: 100% = response to 6.5 mM cAMP | Potency, µM (doses to about 154 µM), usual class: activators | hit rate 0.073% among 360,000; also: nearly all actives have a fitted effect of over 60% in size
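Nucleotide exchange by EPAC1 (100 nM) on Rap1B–BODIPY-GDP (250 nM) in the presence of 50 uM GDP is tracked fluorescently at 480/540 nm over 30 min. Signals are normalized to a 6.5 mM cAMP control.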
EPAC1 antag: EPAC1 (human) antagonism. EPAC1 GEF assay, Rap1b-BODIPY-GDP exchange fluorescence. Potency, µM (top dose mostly 115 µM), most hits filed as inhibitors. hit rate 0.14% among 360,000. AID 720709; also: nearly all actives have a fitted effect of over 50% in size
KCNH2 3.1 inh: KCNH2 3.1 (human) potassium channel inhibition; U2OS KCNH2 3.1, thallium flux FluxOr; active compounds read low; activity change, % (tested at about 1.8 µM); hit rate 0.95% among 340,000; AID 720553;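 active = maximum activity change below -70%; inconclusive = maximum activity change from -70% to -50%; inactive = maximum activity change above -50%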;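 also: thallium influx rate constant from kinetic fluorescence after stimulation buffer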
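Kinetic fluorescence (2 min after stimulation buffer) measures Tl+ influx through KCNH2 3.1 expressed by viral transduction in U2OS cells; the rate constant is normalized against DMSO controls serving as positive and negative references.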
Each line names hits and unclear results; the compound was inactive in the other large screens. Unless noted, calls follow the shape of the dose curve; as a rule, active = well fitted curve in the direction sought with a large enough effect; inconclusive = small, poorly fitted or top-dose-only effect, or another doubt; inactive = no such curve, though single readings can be large; an effect the other way counts as inactive or inconclusive.

Cn1c(N)c(N=O)c(=O)n(C)c1=O	none
CC(C)N(Cc1ccccc1)C(=O)C1CCCN(c2ncnc3c2nc2n3CCCCC2)C1 (stereo not given)	KCNH2 3.1 inh -98
CC(=O)N/N=C/c1ccc(OCCOc2ccc(Br)cc2)cc1	none
CCOc1ccc(/C=N/NC(=O)c2csc(C)c2C)c(OCC)c1	EPAC2 antagonist inconclusive, KCNH2 3.1 inh -81
CCCc1c(Cc2cccc(F)c2)ncn1Cc1cccc(-c2ccccc2)c1	none (no result: hERG WT inh, KCNH2 3.1 inh)
CCc1ccc2nc(SCC(=O)Nc3nnc(C)s3)c(C)cc2c1	EPAC1 antag inconclusive, KCNH2 3.1 inh -91
Cc1ccc(S(=O)(=O)N2[C@@H](c3ccc(Cl)cc3)C(C(=O)O)=CC[C@H]2c2ccc(C(C)C)cc2)cc1	EPAC2 antagonist inconclusive, EPAC1 antag 50.1µM
CC1CN(CC(O)COc2ccc(C#N)cc2)CCN1CC(O)COc1ccc(C#N)cc1 (stereo not given)	hERG WT inh -118.4, KCNH2 3.1 inh -102.2
OC[C@@H]1CN(Cc2ccco2)C[C@H](n2cnc3c(NCc4ccncc4)ncnc32)O1	none (no result: hERG WT inh, KCNH2 3.1 inh)
COc1ccc(Cc2nnc(NCCO)[nH]c2=O)cc1	none
N#CC(=C(O)CN1CCN(c2ccccc2F)CC1)c1nc(-c2ccc(Cl)cc2)cs1	none
Cc1ccccc1CN1C(=O)/C(=C\c2ccc(C(=O)NCCN3CCOCC3)cc2)Sc2ccccc21	EPAC1 antag inconclusive
O=C(NS(=O)(=O)c1ccc2ccc(S(=O)(=O)NCCSc3ccccc3)cc2c1)c1cccc2ccccc12	EPAC2 antagonist inconclusive, EPAC1 antag 56.2µM (no result: hERG WT inh, KCNH2 3.1 inh)
CCOC(=O)c1nn(-c2ccc(Br)cc2)cc1C(=O)c1cccc2ccccc12	KCNH2 3.1 inh -104
COc1ccccc1CN(C)C(=O)COC(=O)c1cc(C)oc1C	none
CCn1c(/C=C/Nc2ccccc2)[n+](CC)c2cc(Cl)c(Cl)cc21	hERG WT inh -131.9, KCNH2 3.1 inh -97.9
COc1ccc(CCNCCC(c2ccccc2)c2ccccc2)cc1OC	none
COCCCN1CCN(C2Cc3ccccc3Sc3ccc(Cl)cc32)CC1 (stereo not given)	hERG WT inh inconclusive, KCNH2 3.1 inh -86
Oc1ccc(-c2nc(-c3ccc(O)c(O)c3)cs2)cc1	EPAC2 antagonist inconclusive, EPAC1 antag inconclusive
COc1ccc(CNC(=O)C2(CC3CC(c4ccccc4)=NO3)CCN(C(=O)Cc3ccc(F)cc3)CC2)cc1 (stereo not given)	KCNH2 3.1 inh -72
Cc1c(CN(C)C(=O)/C=C/c2ccc([N+](=O)[O-])cc2)cnn1C	none
CCCCOCCCNC(=O)C[C@@H]1C[C@@]2(C(=O)OC)CCCCC=C2N(Cc2cccc3ccccc23)C1=O	EPAC1 antag inconclusive (no result: hERG WT inh, KCNH2 3.1 inh)
O=C(OCc1cccc(F)c1)c1ccc2c(=O)n3c(nc2c1)CCC3	none
O=C(COC(=O)Cc1ccc(Cl)cc1)NCc1cccs1	none
CSc1ccccc1NC(=O)CN1CCN(S(=O)(=O)c2ccccc2[N+](=O)[O-])CC1	none
COc1ccc(/C=N/n2c(SC)nnc(C(C)(C)C)c2=O)cc1	none
CN(C)CCCNC(=O)/C(=C\C=C\c1ccccc1)NC(=O)c1ccc([N+](=O)[O-])cc1	hERG WT inh -72, KCNH2 3.1 inh -99
Cc1ccc(S(=O)(=O)NCc2ccc(C(=O)N3CCN(c4ccc([N+](=O)[O-])cc4)CC3)cc2)cc1	KCNH2 3.1 inh -96
Cc1ccc(NC(=O)CCN2CCN(C/C=C/c3ccccc3)CC2)cc1	hERG WT inh -96, KCNH2 3.1 inh -86
CCc1nnc(NS(=O)(=O)c2ccc(N/C=C\C(=O)c3ccc4ccccc4c3)cc2)s1	EPAC1 antag 50µM
c1ccc(COc2ncnc3c2ncn3CCCN2CCN(Cc3cccc4ccccc34)CC2)cc1	KCNH2 3.1 inh inconclusive
Cc1cc2c(=Cc3ccc(N(C)C)cc3)c3ccccc3n2[n+]1C	none
CCCCCC1CC(CC(=O)Nc2ccc([N+](=O)[O-])cc2)C(=O)O1 (stereo not given)	KCNH2 3.1 inh -71 (no result: hERG WT inh)
COC(=O)C1=C(C(=O)OC)[C@@H]2Nc3ccccc3[C@@]23C[C@@H](C(=O)OC)N(C(=O)c2ccc(Br)cc2)C3=N1	KCNH2 3.1 inh -114.4
COc1ccccc1Nc1nc(N)nc(CN2CCC(Cc3ccccc3)CC2)n1	hERG WT inh -155.2, KCNH2 3.1 inh -104.0
Cc1cccc2c(N=O)c(O)[nH]c12	none
O=C(c1ccc(-c2cccc(Cl)c2)o1)N1CCN(c2ccc([N+](=O)[O-])cc2)CC1	hERG WT inh inconclusive, KCNH2 3.1 inh -101
O=C(C1CCN(S(=O)(=O)c2cccc3cccnc23)CC1)N1CCCCC1	none
CC(=NNc1ccccc1)C(C)=NNc1ccccc1	EPAC1 antag inconclusive, KCNH2 3.1 inh -71
C=CC[n+]1ccc(/C=C2\C=Cc3cc(C)ccc3N2CC)c2ccccc21	EPAC1 antag inconclusive, KCNH2 3.1 inh -115.1
CCCCn1nnnc1C(c1cc2ccccc2o1)N1CCN(c2cc(C)nc3ccccc23)CC1 (stereo not given)	EPAC2 antagonist inconclusive (no result: hERG WT inh, KCNH2 3.1 inh)
CCc1nc(N)nc(N)c1-c1ccc(N(C)Cc2ccccc2)c([N+](=O)[O-])c1	KCNH2 3.1 inh inconclusive
OC(COc1ccccc1)CN1CCCCC1 (stereo not given)	none (no result: KCNH2 3.1 inh)
CSc1ccc(CN2CCC(CO)(Cc3ccc(Cl)cc3)CC2)cc1	KCNH2 3.1 inh -101
CN(C)S(=O)(=O)Nc1ccccc1F	KCNH2 3.1 inh -80
COc1ccc(CCN(C)c2ncnc3sccc23)cc1OC	hERG WT inh -84
O=C(NCCN1CCN(C(=O)c2cccc(OC(F)F)c2)CC1)c1cccc(OC(F)F)c1	KCNH2 3.1 inh inconclusive
CCC1Oc2ccc(C)cc2N(CC(=O)NCC2CCCO2)C1=O (stereo not given)	none
FC(F)Oc1ccc(NC(=S)NNc2ccnc3cc(Cl)ccc23)cc1	hERG WT inh inconclusive, KCNH2 3.1 inh -81
O=C(COc1ccc(F)cc1)Nc1nccs1	EPAC2 ag 35µM
Cc1ccc(C(=O)NCCc2cc3ccc(C)c(C)c3[nH]c2=O)cc1[N+](=O)[O-]	none
O=C(CCc1nnc(CCCc2ccccc2)o1)NCC(F)(F)F	hERG WT inh -240.3, KCNH2 3.1 inh -181.6
CCOC(=O)c1c(C)c[nH]c1C	KCNH2 3.1 inh -85
CN1CCN(CCC(=O)Nc2ccccc2)CC1	none
CCOC(=O)C1CCN(CCC(=O)Nc2ccc(F)cc2)CC1	none
COc1ccc(NC2CCCN(C(=O)COc3ccc(C)cc3)C2)cc1 (stereo not given)	none
COc1ccc(CNC(=O)COC(=O)/C=C/c2cccc(Cl)c2)cc1	none
Cc1sc2ncnc(NCC3(N4CCOCC4)CCCCC3)c2c1C	KCNH2 3.1 inh -72
COC(=O)c1cn(CC(=O)N2CCCCCC2)c2ccccc12	none
COc1ccc(C2=Nc3ccc(Br)cc3C(c3ccccc3)N2CC(=O)NN)cc1 (stereo not given)	KCNH2 3.1 inh -72.5
